Our source for the coactivator binding (% of control) values is PubChem BioAssay AID639 (Emory University Molecular Libraries Screening Center, 2007).

The campaign covered roughly 86,000 compounds. About 1,200 (1.4%) were called active. The sample as a whole holds a higher share of actives than the screen did. Unmarked numbers belong to inactive results. Cut-off read from the data, not from the text of the source: active = activity above about 200%; inactive = the rest.

Estrogen receptor (Homo sapiens), sequence (P03372 whole entry, looked up, the tested form may be a part): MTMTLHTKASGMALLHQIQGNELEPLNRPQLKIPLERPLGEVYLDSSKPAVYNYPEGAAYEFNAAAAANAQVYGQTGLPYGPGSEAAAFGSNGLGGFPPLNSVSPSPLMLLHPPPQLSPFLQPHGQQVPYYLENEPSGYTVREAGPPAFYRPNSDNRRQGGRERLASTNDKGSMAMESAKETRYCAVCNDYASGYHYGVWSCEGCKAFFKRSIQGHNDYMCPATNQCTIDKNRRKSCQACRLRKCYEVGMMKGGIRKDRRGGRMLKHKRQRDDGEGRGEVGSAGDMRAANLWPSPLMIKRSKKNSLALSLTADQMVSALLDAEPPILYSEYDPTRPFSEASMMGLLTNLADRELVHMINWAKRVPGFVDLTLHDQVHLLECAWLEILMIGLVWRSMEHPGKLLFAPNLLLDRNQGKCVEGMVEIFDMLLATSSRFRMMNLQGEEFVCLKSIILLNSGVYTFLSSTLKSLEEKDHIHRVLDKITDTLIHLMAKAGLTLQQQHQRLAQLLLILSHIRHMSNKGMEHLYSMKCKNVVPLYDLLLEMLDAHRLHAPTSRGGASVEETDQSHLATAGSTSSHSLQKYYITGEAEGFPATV

This experiment concerns the target Estrogen receptor (Homo sapiens) (UniProt P03372). Briefly: enhancers of ERα–SRC-1 coactivator binding, primary screen, biochemical, TR-FRET, ERα LBD, low estradiol (AID 639).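 Note: binding measured in presence of low estradiol as agonist stimulus; 0% = peptide alone without receptor and 100% = receptor with peptide.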 Particulars: TR-FRET ERalpha-LBD/SRC-Cy5 coactivator binding, 2 h; at 25.6 µM; hits give high values; 100 = basal binding, no effect.
Take `O=C(Nc1cccc(-c2nc3ncccc3o2)c1)c1ccco1`: the coactivator binding (% of control) was 108%.

Consider `COc1cc(OC)c(NC(=O)c2ccc(Br)o2)cc1Cl`, for which the coactivator binding (% of control) is 112%.

For the compound `CCOc1ccc2cc(C#N)c(SCC(=O)OC)nc2c1`, the coactivator binding (% of control) is 260% [fluorescence artefact?] (active).

With `O=c1c2ccccc2nc2n1C1(CCCCC1)Cc1ccccc1-2`, the coactivator binding (% of control) was 109%.

Consider `CCOc1cc2[nH]c(=S)n(Cc3ccc(C(=O)NCCOC)cc3)c(=O)c2cc1OCC`, for which the coactivator binding (% of control) is 163%.

Turning to `CCN(CC)C(=O)CSc1nnc(-c2cccc(OC)c2)o1`, the coactivator binding (% of control) is 105%.

For the compound `COc1ccc(-c2nnc(SCC(=O)c3cccs3)o2)c(OC)c1`, the coactivator binding (% of control) was 94.7%.

`Cc1cc(Cl)c(S(=O)(=O)N(C)C)cc1OCC(N)=O`: the coactivator binding (% of control) is 103%.

On to `CC(C)C[C@@H](N)c1nnc(SCC(=O)c2ccc(Cl)cc2)o1`, for which the coactivator binding (% of control) is 100%.

Regarding `CCCCC(C(=O)OCC(=O)c1ccc(OC)cc1)N1C(=O)c2ccccc2C1=O` (centres undefined), the coactivator binding (% of control) is 97.8%.

For the compound `O=S(=O)(NCCNS(=O)(=O)c1ccccc1)c1ccccc1`, the coactivator binding (% of control) was 108%.

Turning to `COC(=O)c1nc2ccccc2s1`, the coactivator binding (% of control) is 116%.

`COCCNC(=O)COc1ccccc1C`: the coactivator binding (% of control) was 118%.

As to `CCOC(=O)c1c(C)oc2cc(Br)c(OCC(N)=O)cc12`, the coactivator binding (% of control) is 156%.

Turning to `CCOc1cc(-c2cc(-c3ccc(OC)cc3)nc(N)c2C#N)ccc1O`, the coactivator binding (% of control) was 146%.

With `CC(NC(=O)C1CCC(CNc2c(N3CCOCC3)c(=O)c2=O)CC1)c1ccccc1` (centres undefined), the coactivator binding (% of control) is 98.1%.

Take `Cc1nc(SCC(=O)Nc2cc(C)on2)c2c(C)c(C)sc2n1`: the coactivator binding (% of control) is 565% [fluorescence artefact?] (active).

As to `Cc1ccc(Cn2c(NC(=O)c3ccco3)nc3ccccc32)cc1`, the coactivator binding (% of control) is 316% (active).

Regarding `N#CCSc1nc2ccccc2c(=O)n1-c1ccccc1`, the coactivator binding (% of control) is 100%.

Turning to `Fc1ccc(-c2ccc(-c3nn4c(-c5ccco5)nnc4s3)o2)cc1`, the coactivator binding (% of control) is 84.9%.

Regarding `Cn1c(SCC(=O)N2CCCc3ccccc32)nc2ccccc2c1=O`, the coactivator binding (% of control) is 84.1%.

As to `COCCn1c(=S)[nH]c2cc(C(=O)NCCc3ccc(OC)c(OC)c3)ccc2c1=O`, the coactivator binding (% of control) is 179%.

Regarding `COc1ccc2c(c1)cc1n2CCN=C1NN`, the coactivator binding (% of control) was 90.7%.

Turning to `Cn1c(C(=O)NCCc2ccsc2)cc2c(=O)n(C)c3ccccc3c21`, the coactivator binding (% of control) is 278% (active).

For `CCOC(=O)NC(C(F)(F)F)(C(F)(F)F)P(=O)(c1ccccc1)c1ccccc1`, the coactivator binding (% of control) is 95.9%.

For the compound `CC(=NCc1ccco1)c1c(C(F)(F)F)[nH]n(-c2nc3ccccc3s2)c1=O`, the coactivator binding (% of control) was 109%.

As to `CCOC(=O)CN(Cc1ccc(OC)c(OC)c1)S(=O)(=O)c1ccc(OC)cc1`, the coactivator binding (% of control) is 114%.

For the compound `CC(=O)Nc1ccc(S(=O)(=O)NCCc2ccccc2)cc1`, the coactivator binding (% of control) was 98.9%.

Turning to `Cc1ccc(C)c(NC2=NCC(=O)N2c2ccc3c(c2)OCCO3)c1`, the coactivator binding (% of control) was 103%.

Consider `Cc1cccc(C)c1NC(=O)CSc1nnc(-c2ccccc2)n1Cc1ccc2c(c1)OCO2`, for which the coactivator binding (% of control) is 98.5%.

With `CC(=O)Nc1ccc(NC(=O)c2sc3nc4c(c(-c5ccc(C)cc5)c3c2N)CCC4)cc1`, the coactivator binding (% of control) was 1100% [fluorescence artefact?] (active).

On to `CC(C)c1nc(-c2ccccn2)no1`, for which the coactivator binding (% of control) is 105%.

As to `CC(C)OCCCNC(=O)C1CC(=O)N(C2CCCCCCC2)C1` (centres undefined), the coactivator binding (% of control) is 80.7%.

In the case of `CC1CCC(NC(=O)c2ccc(N3CCCC3=O)cc2)CC1` (centres undefined), the coactivator binding (% of control) is 143%.

`COCCn1c(SCc2nnc(-c3ccc(OC)c(OC)c3)o2)nc2sc3c(c2c1=O)CCC3`: the coactivator binding (% of control) was 94.4%.

As to `CCCCCCC12CCC(C(=O)O)(CC1)CC2`, the coactivator binding (% of control) is 104%.

With `C/C(O)=C\c1nc(=O)c2c(C)cc(C)nc2n1-c1ccccc1`, the coactivator binding (% of control) was 297% [fluorescence artefact?] (active).

On to `O=C(NCc1ccco1)c1cc(-c2cccnc2)nc2ccc(Cl)cc12`, for which the coactivator binding (% of control) is 128%.

`C#CCN(N(C)c1ncc(C(F)(F)F)cc1Cl)S(=O)(=O)c1ccc2ccccc2c1`: the coactivator binding (% of control) was 165%.

Take `COc1cccc(NC(=O)Cc2ccc(C)cc2)c1`: the coactivator binding (% of control) was 96.3%.

`CCS(=O)(=O)c1ccc2oc(SCC(=O)N3c4ccccc4CC3C)nc2c1` (centres undefined): the coactivator binding (% of control) is 98%.

As to `Cn1c(=O)c2c(ncn2CC(COCc2ccccc2Cl)OCc2ccccc2Cl)n(C)c1=O` (centres undefined), the coactivator binding (% of control) is 112%.

As to `CCOC(=O)c1cnc(SCC(=O)Nc2cccc(OC)c2)nc1N`, the coactivator binding (% of control) is 113%.

On to `CCC(c1nnnn1C1CCCC1)N1CCN(C(=O)c2ccco2)CC1` (centres undefined), for which the coactivator binding (% of control) is 240% [fluorescence artefact?] (active).

In the case of `O=C(Cn1cnc2ccccc2c1=O)NCC1COc2ccccc2O1` (centres undefined), the coactivator binding (% of control) was 104%.

Turning to `CCc1ccc(NC(=O)CSc2nnc(-c3cnccn3)n2Cc2ccco2)cc1`, the coactivator binding (% of control) is 148%.

Turning to `CCOc1cc(C(=O)Nc2c(C)ccc3nsnc23)cc(OCC)c1OCC`, the coactivator binding (% of control) is 78.1%.

With `CC(=O)c1cccc(NC(=O)C2CCCN2S(=O)(=O)c2cccc3nsnc23)c1` (centres undefined), the coactivator binding (% of control) was 87.3%.

For `CCOc1ccc(CNC(=O)C2CCC(=O)N2C2CCCC2)cc1OC` (centres undefined), the coactivator binding (% of control) was 131%.

Turning to `Cc1cc(C)n(C(=O)CCNC(=O)c2ccccc2Cl)n1`, the coactivator binding (% of control) is 100%.

As to `COc1ccc(-c2ccc(-c3noc(-c4ccncc4)n3)c(OC)n2)cc1`, the coactivator binding (% of control) is 107%.

Turning to `COc1ccc(CC(=O)Nc2ccc(-c3nnc(-c4ccc(C)cc4)o3)cc2)cc1`, the coactivator binding (% of control) is 359% [fluorescence artefact?] (active).

For `CCN1C(=O)/C(=C\N2CCN(c3cccc(Cl)c3)CC2)SC1=S`, the coactivator binding (% of control) was 413% [fluorescence artefact?] (active).

With `COCCNC(=O)C(c1ccc(C)o1)N(Cc1cccs1)C(=O)c1snc(C(N)=O)c1N` (centres undefined), the coactivator binding (% of control) is 117%.

In the case of `CCc1nnc(NC(=O)CSc2nc3ccccc3c(=O)n2CCCOC)s1`, the coactivator binding (% of control) was 102%.

Turning to `COc1ccc(-n2ncc3c(N4CCc5ccccc54)ncnc32)cc1`, the coactivator binding (% of control) was 200% [fluorescence artefact?] (active).

As to `COc1ccccc1N1CC(O)=C(c2nc3ccccc3s2)C1=N`, the coactivator binding (% of control) is 87.9%.

On to `CSc1nnc2c(n1)OC(c1ccsc1)N(C(C)=O)c1ccccc1-2` (centres undefined), for which the coactivator binding (% of control) is 348% (active).

For `COCCn1c(C)cc(C(=O)CSc2ncnc3sc4c(c23)CCC4)c1C`, the coactivator binding (% of control) is 409% [fluorescence artefact?] (active).
